mTORC1 inh – mTORC1 pathway inhibition measured by phospho-rpS6; Tsc2-/- p53-/- MEF, phospho-rpS6 immunofluorescence/PI, 24 h; Potency, µM (series often up to 38.3 µM), inactives show top-dose activity change, negative = inhibition, usual class: inhibitors; AID 493208; 44,000 compounds, 0.78% hits;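 note: potency is the fitted concentration of half-maximal effect; plate controls were DMSO for no effect and rapamycin for full effect; nearly all actives have a fitted effect of over 50% in size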
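Readout is phospho-S6 Alexa 488 signal normalized to PI per well, reported as % active cells with thresholds set from rapamycin (7.5 nM) and DMSO controls. Cells: Tsc2-/-, p53-/- MEFs, 24 hrs compound at 37 C; PI cell number serves as viability.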
p53null 32C kill – selectivity test: cytotoxicity in p53 null cells, permissive temperature; Potency, µM (highest dose often 46.1 µM), inactives show at the top dose activity change, negative = cytotoxicity, usual class: cytotoxic; H1299-neo p53 null cells, ATP luminescence, 24 h, 32C; 55,000 compounds, 0.62% hits;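 note: potency is the fitted concentration of half-maximal effect; 0% = DMSO only and -100% = full killing by 100 µM tamoxifen; nearly all actives have a fitted effect of over 55% in size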
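H1299-neo, 600 cells/well; overnight 37C; cpd up to 46 uM, 24 h at 32C; ATPlite luminescence after 20 min RT; normalized to DMSO (0%) and tamoxifen 100 uM (100% kill); Hill-fit AC50.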
PMP22 txn prim – modulators of PMP22 gene transcription in S16 Schwann cells | S16 Pmp22-F2sN Schwann cells, FLuc/NLuc coincidence luminescence, 24 h | Potency, µM (top dose mostly 57.5 µM), for inactives: at the top dose activity change, negative = inhibition, hits mostly inhibitors | 43,000 compounds, 2% hits | AID 1508649; active = clear falling dose curves in both reporters; inconclusive = both reporters move, but less clearly or upward; inactive = either reporter flat; the % is the NLuc reporter signal; note: potency is the fitted concentration of half-maximal effect; % is set by controls: 0 for no effect and ±100 for the full control effect
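S16 Schwann cells carrying FLuc/NLuc coincidence reporter in the Pmp22 3' UTR treated with compound 24 h at 37C; FLuc then NLuc luminescence read sequentially by dual-luciferase reagents.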
OvCa metastasis – ovarian cancer metastasis inhibition, 3D TME model; SKOV3ip1-GFP adhesion/invasion on 3D omental model, fluorescence; Potency, µM (highest dose often 45.8 µM), for inactives: top-dose activity change, negative = inhibition, hits mostly inhibitors; 46,000 compounds, 0.1% hits; AID 1963576;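 note: potency is the fitted concentration of half-maximal effect; plate controls were DMSO wells for no effect and tomatine positive control wells for full effect; nearly all actives have a fitted effect of over 65% in size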
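A 3D layer of primary human omental fibroblasts, mesothelial cells, fibronectin and collagen I, grown 48 hr, received SKOV3ip1-GFP cells in serum-free medium plus compounds at 0.36-46 umol/L. After 2 hr RT and 16 hr 37 C, fixed adherent GFP cells were counted; normalized to DMSO and tomatine.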
p53null 39C tox – selectivity test: cytotoxicity in p53 null cells, nonpermissive temperature | H1299 p53-null (neo) cells, 39C, ATPlite viability, 24 h | Potency, µM (highest dose often 46.1 µM), for inactives: at the top dose activity, negative = cell killing, actives largely listed as cytotoxic | 55,000 compounds, 0.97% hits;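 note: potency is the fitted concentration of half-maximal effect; 0% = DMSO only and -100% = full killing by 100 µM tamoxifen; nearly all actives have a fitted effect of over 50% in size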
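Temperature-shift cytotoxicity format: compound titrations on p53-null or A138V-expressing H1299 cells held 24 hr at 39C, cell ATP then measured, AC50 from Hill model.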
S16 viability – S16 Schwann cell cytotoxicity | S16 Pmp22-F2sN Schwann cells viability, CellTiter-Glo, 24 h | Potency, µM (doses to about 57.5 µM), inactives show top-dose activity change, negative = cytotoxicity, actives largely listed as cytotoxic | 43,000 compounds, 0.48% hits; note: potency is the fitted concentration of half-maximal effect; % is set by controls: 0 for no effect and ±100 for the full control effect; nearly all actives have a fitted effect of over 65% in size
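S16 Pmp22-F2sN Schwann cells (500-1,000/well) in phenol-red-free DMEM with 10% FBS received 23 nL compound by pin tool for 24 h at 37 °C. Viability was then read as CellTiter-Glo luminescence after 15 min at room temperature.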
NLuc sat counter – inhibits NanoLuc at saturating substrate, PMP22 counter-screen; Potency, µM (highest dose often 57.5 µM), without a hit: top-dose activity change, negative = inhibition, hits mostly inhibitors; AID 1508638; shares compounds with PMP22 txn prim; 690 compounds, 4% hits; Secreted NLuc enzyme (filtered S16 cell medium), Nano-Glo luminescence; note: potency is the fitted concentration of half-maximal effect; % is set by controls: 0 for no effect and ±100 for the full control effect
NLuc Km ctr – inhibits NanoLuc under Km conditions, PMP22 counter-screen | shares compounds with PMP22 txn prim | secreted NLuc enzyme, coelenterazine luminescence, Km conditions | Potency, µM (doses to about 57.5 µM), for the others: top-dose activity change, negative = inhibition, hits mostly inhibitors | 690 compounds, 5% hits | AID 1508639; note: potency is the fitted concentration of half-maximal effect; % is set by controls: 0 for no effect and ±100 for the full control effect
FLuc counter – firefly luciferase enzyme inhibition artifact for PMP22 screen; Potency, µM (titrated, usually from 57.5 µM), without a hit: at the highest dose activity, negative = inhibition, hits mostly inhibitors; 690 tested, under 10 active; purified P. pyralis FLuc, luminescence, 10 min; AID 1508640; shares compounds with PMP22 txn prim; note: % of control where 0% means no effect
Target sequence (P08659 whole entry, looked up): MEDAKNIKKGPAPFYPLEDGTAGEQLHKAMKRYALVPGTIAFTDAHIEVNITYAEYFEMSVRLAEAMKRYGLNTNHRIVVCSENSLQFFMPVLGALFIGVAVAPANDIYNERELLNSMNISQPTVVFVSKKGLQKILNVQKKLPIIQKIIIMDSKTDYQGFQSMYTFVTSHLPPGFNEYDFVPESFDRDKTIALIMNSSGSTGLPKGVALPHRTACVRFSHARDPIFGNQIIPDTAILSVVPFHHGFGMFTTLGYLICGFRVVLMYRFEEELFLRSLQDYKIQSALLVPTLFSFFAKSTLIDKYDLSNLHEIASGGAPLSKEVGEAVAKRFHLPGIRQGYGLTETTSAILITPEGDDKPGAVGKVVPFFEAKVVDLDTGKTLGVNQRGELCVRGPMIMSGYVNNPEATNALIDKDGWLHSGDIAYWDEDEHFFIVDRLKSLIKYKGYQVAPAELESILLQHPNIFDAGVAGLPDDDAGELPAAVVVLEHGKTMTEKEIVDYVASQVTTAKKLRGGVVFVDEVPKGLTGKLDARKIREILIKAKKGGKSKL
S16 F2sN tox cnf – confirmation of cytotoxicity in S16 Pmp22-F2sN Schwann cells (luciferase reporters placed in the Pmp22 gene) | AID 1508641 | 690 compounds, 7% hits | Potency, µM (highest dose often 57.5 µM), for the others: at the top dose activity change, negative = viability loss, usual class: cytotoxic | shares compounds with PMP22 txn prim | S16 Schwann cells viability, CellTiter-Glo ATP luminescence, 24 h; note: potency is the fitted concentration of half-maximal effect; % is set by controls: 0 for no effect and ±100 for the full control effect
PMP22 txn conf – PMP22 transcription modulation, confirmatory; shares compounds with PMP22 txn prim; S16 Schwann cells Pmp22-F2sN, dual luciferase, 24 h; Potency, µM (titrated, usually from 57.5 µM), inactives show at the top dose activity change, negative = inhibition, actives largely listed as inhibitors; 690 compounds, 22% hits; AID 1508646; active = clear falling dose curves in both reporters; inconclusive = both reporters move, but less clearly or upward; inactive = either reporter flat; the % is the FLuc reporter signal; note: potency is the fitted concentration of half-maximal effect
PMP22 prot conf – confirmation of modulators of rat PMP22 protein expression; shares compounds with PMP22 txn prim; S16 Schwann cells Pmp22-HiBiT, luminescence, 48 h; Potency, µM (titrated, usually from 27.9 µM), for inactives: at the top dose activity change, negative = inhibition, hits mostly inhibitors; 95 tested, under 10 active; AID 1508647
Target sequence (P25094 whole entry, looked up): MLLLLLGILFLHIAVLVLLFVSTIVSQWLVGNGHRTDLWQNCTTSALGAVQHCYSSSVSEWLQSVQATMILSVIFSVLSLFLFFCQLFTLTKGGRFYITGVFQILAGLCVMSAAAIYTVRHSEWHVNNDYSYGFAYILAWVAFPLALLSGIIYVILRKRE
Numbers without * were called inactive; i = inactive; u = inconclusive; x = no result given. The list is not random: actives were taken first. Their share in the collection is about 3%. Unless noted, calls come from the whole dose curve; as a rule, active = well fitted curve in the direction sought with a large enough effect; inconclusive = small, poorly fitted or top-dose-only effect, or another doubt; inactive = no such curve, though single readings can be large; an effect the other way counts as inactive or inconclusive.

SMILES	mTORC1 inh	p53null 32C kill	PMP22 txn prim	OvCa metastasis	p53null 39C tox	S16 viability	NLuc sat counter	NLuc Km ctr	FLuc counter	S16 F2sN tox cnf	PMP22 txn conf	others
COc1ccc(Nc2nc3c(S(=O)(=O)c4ccc(C)cc4)nnn3c3ccsc23)cc1Cl	-1.0%	-11.3%	8.97µM*	-3.0%	u	-8.6%	-5.9%	-15.3%	-1.4%	u	u
CCCSc1oc(-c2cccs2)nc1S(=O)(=O)c1ccc(C)cc1	0.2%	19.2%	-11.0%	0.2%	17.7%	3.3%	x	x	x	x	x
O=S(=O)(NCC(c1ccco1)S(=O)(=O)c1cccs1)c1ccc(Cl)cc1 (centres undefined)	18.5µM*	11.1%	15µM*	-25.7%	-10.8%	-13.8%	u	u	-5.6%	8.3%	7.56µM*	PMP22 prot conf=-26.5%
COc1ccccc1CNC(=O)Cn1c(=O)oc2cc(S(=O)(=O)N3CCC(C)CC3)ccc21	-5.1%	u	13.3µM*	-8.7%	-5.9%	u	-11.6%	-0.7%	0.6%	-17.8%	-25.6%
CCC(=O)Nc1nnc(SCc2cc(=O)c3cc(C)ccc3[nH]2)s1	8.4%	-3.1%	u	-1.0%	15.0%	-24.6%	x	x	x	x	x
CCc1nnc(NC(=O)c2nc(SCc3ccccc3F)ncc2Cl)s1	2.0%	0.7%	-24.3%	4.4%	-11.8%	5.7%	x	x	x	x	x
CCOC(=O)c1c(C)c(-c2ccccc2)n(CC(=O)Nc2cc(C)ccc2OC)c1C	-0.1%	1.1%	9.46µM*	-6.5%	-1.3%	-2.5%	-4.3%	3.6%	-3.7%	-8.7%	u
COCCCNC(=O)c1ccc(CSc2nc3cccnc3n2Cc2ccc(OC)cc2)cc1	u	3.8%	u	i	-25.3%	-4.0%	x	x	x	x	x
COCCCNC(=O)c1ccc2c(c1)N=C(C)c1c(C)ccc(C)c1S2	-9.9%	1.0%	0.089µM*	u	u	11.3%	-7.2%	u	-6.6%	11.2%	0.306µM*	PMP22 prot conf=u
COc1ccc(OC)c(C(=O)CC2(O)C(=O)N(Cc3ccccc3C)c3ccccc32)c1 (centres undefined)	u	14.2%	-25.4%	0.8%	u	u	x	x	x	x	x
OCCN1C[C@H](O)[C@@H](O)[C@H](O)[C@@H]1CO	x	x	x	-1.2%	x	x	x	x	x	x	x
CCC(=O)C1=C(c2cccc([N+](=O)[O-])c2)N(C(=O)CC)n2c(nnc2-c2ccccc2)S1	-3.2%	-13.6%	3.03µM*	i	19.2%	6.4%	u	u	0.1%	15.5%	11.1µM*	PMP22 prot conf=-0.7%
Cc1cccc(Nc2c3c(nc4nncn24)CCC3)c1C	1.9%	-4.4%	u	-20.8%	-19.0%	-1.6%	u	8.8%	-5.9%	3.1%	u	PMP22 prot conf=2.5%
COc1ccccc1Nc1ncnc2scc(-c3ccc(F)cc3)c12	10.9%	-6.9%	17.8µM*	15.1%	-4.9%	-28.4%	-7.8%	4.4%	7.2%	-2.3%	-48.6%
COc1cc2c(cc1Cc1cccc(Cl)c1F)c(=O)c(C(=O)O)cn2[C@H](CO)C(C)C	x	x	x	-13.3%	x	x	x	x	x	x	x
COc1ccc(-c2csc3ncnc(Nc4ccc(OC)cc4OC)c23)cc1	0.0%	2.0%	u	-19.6%	20.4%	-21.3%	x	x	x	x	x
CCOC(=O)C1CCN(S(=O)(=O)c2cc(Br)cc3c2N(C(=O)CC)CC3)CC1	-2.5%	-6.4%	4.8%	i	36.8%	1.6%	x	x	x	x	x
O=C(Nc1cccc(NC(=O)c2ccccc2F)c1)c1ccccc1	11.8%	-3.6%	0.1%	-3.9%	20.1%	u	x	x	x	x	x
O=C(Nc1cccc(-c2nc3ccccc3o2)c1)C(F)(F)F	-1.1%	u	8µM*	u	-23.2%	u	u	u	u	21.3%	u
Cc1cccc(CSc2ncc(Cl)c(C(=O)Nc3nc4ccc(F)cc4s3)n2)c1	4.2%	-8.9%	u	i	-7.7%	-12.4%	x	x	x	x	x
Cc1ccc(NC(=O)CSc2nc(-c3ccco3)cc(C(F)(F)F)n2)cc1	u	5.2%	2.15µM*	-3.5%	-9.4%	-8.4%	-7.3%	-1.0%	6.9%	-12.0%	-12.7%
CCOC(=O)N1CCN(Cc2nc3cc(NC(=O)C(C)C)ccc3n2C(C)C)CC1	u	4.4%	6.31µM*	i	-3.0%	u	-13.9%	4.3%	6.3%	3.7%	-18.3%
CCOc1ccc(C(=O)Nc2ccc3nc(SCCOc4ccccc4)sc3c2)cc1	-4.4%	-10.2%	10.6µM*	3.7%	-2.6%	10.3%	-2.5%	1.7%	4.0%	-10.6%	-40.3%
Cc1nc(N)ncc1-c1nc(N2CCOCC2)c2sc(C(C)(C)O)cc2n1	x	x	x	-28.0%	x	x	x	x	x	x	x
CCN1C(=O)c2ccccc2S(=O)c2ccc(C(=O)N3CCN(c4cccc(C)c4)C(C)C3)cc21 (centres undefined)	1.9%	-7.2%	u	i	-1.3%	u	x	x	x	x	x

High-throughput results from PubChem BioAssay.
